The results in this text go back to PubChem BioAssay (EPA / NIEHS).

As usually defined, the AC50 is the concentration at which the activity in the assay is half-maximal.

Activity calls are given as the source filed them. Rule for the calls: active = hit-call score of the fitted dose curve at least 0.9, where 1 is the maximum; inactive = score below 0.9.

The nature of assay [1]: ATG_GLI_CIS: Attagene CIS-FACTORIAL HepG2 Assay for human Zinc Finger Protein GLI1 (AID 2282945). To be noted: HepG2, Attagene cis-factorial reporter mRNA, GLI element; actives raise or lower the signal. Put shortly: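 Bidirectional curve fits relative to DMSO, using reporter mRNA levels from RT-PCR plus capillary electrophoresis. Cells were HepG2 transiently carrying cis-regulated reporter constructs, harvested 24 h after dosing.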

In assay [2] the target is Bile acid receptor (Homo sapiens) (UniProt Q96RI1). The assay can be described thus: ATG_IR1_CIS: Attagene CIS-FACTORIAL HepG2 Assay for human Nuclear Receptor Subfamily 1 Group H Member 4 (NR1H4), IR1 submotif (AID 2282946). Particulars: IR1 reporter transcription, actives raise or lower the signal. Put shortly: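 Cells (human HepG2) carry transiently transfected cis-promoter reporter transcription units. Compounds are incubated 24 h, total RNA is reverse-transcribed and amplified, and labelled fragments are resolved by capillary electrophoresis. Curves use DMSO as baseline.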
Sequence of Bile acid receptor (Homo sapiens) (Q96RI1 whole entry, looked up, the tested form may be a part): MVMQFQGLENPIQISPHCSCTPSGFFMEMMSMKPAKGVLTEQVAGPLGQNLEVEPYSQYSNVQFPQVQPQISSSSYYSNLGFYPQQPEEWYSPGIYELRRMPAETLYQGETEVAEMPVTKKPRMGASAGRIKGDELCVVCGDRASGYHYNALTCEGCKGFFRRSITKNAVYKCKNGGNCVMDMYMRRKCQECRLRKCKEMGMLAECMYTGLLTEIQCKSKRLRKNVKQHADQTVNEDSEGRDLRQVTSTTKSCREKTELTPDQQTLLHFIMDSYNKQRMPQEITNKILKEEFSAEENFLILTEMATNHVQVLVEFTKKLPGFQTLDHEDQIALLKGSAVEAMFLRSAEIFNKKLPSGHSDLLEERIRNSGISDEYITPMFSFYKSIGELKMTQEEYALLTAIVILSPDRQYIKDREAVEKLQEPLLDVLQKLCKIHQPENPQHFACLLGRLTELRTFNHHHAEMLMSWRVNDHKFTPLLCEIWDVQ

A short description of assay [3]: ATG_GRE_CIS: Attagene CIS-FACTORIAL HepG2 Assay for human Glucocorticoid Response Elements (GRE) (AID 2282947). To be noted: HepG2 GRE cis-reporter, Attagene multiplex mRNA; actives raise or lower the signal. A digest of the protocol: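 Transient MRTU transfection of human HepG2 liver cells; cis-regulated reporters report endogenous factors. 24 h dosing → RNA isolation → RT-PCR → 6-FAM primer extension → HpaI cut → CE fragment analysis. Bidirectional fit, DMSO negative control.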

Assay [4] is described as follows: ATG_ISRE_CIS: Attagene CIS-FACTORIAL HepG2 Assay for human Interferon Regulatory Factor 1 (IRF1) binding to an Interferon-Stimulated Response Element (ISRE) (AID 2282948). Particulars: HepG2 ISRE cis-reporter (Attagene), mRNA transcription readout; actives raise or lower the signal. Put shortly:
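Cell-based cis-reporter assay; HepG2; 24 h exposure; reporter mRNA by RT-PCR plus capillary electrophoresis fluorescence; activity in either direction scored relative to DMSO.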

Assay [5] in a line: ATG_M_32_CIS: Attagene CIS-FACTORIAL HepG2 Assay for M32 Transcription Factor (Internal Marker) (AID 2282949).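 Note: background control marker of the multiplexed CIS panel rather than a real target.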 To be noted: HepG2 Attagene cis-factorial M32 reporter, mRNA; actives raise or lower the signal. A digest of the protocol:
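Fluorescent capillary electrophoresis peaks of HpaI-digested, FAM-labelled RT-PCR reporter products give the signal. Source: transiently transfected human liver HepG2 cells, 24 h after chemical dosing; bidirectional fitting against DMSO.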

Assay [6] in a line: ATG_M_06_CIS: Attagene CIS-FACTORIAL HepG2 Assay for M06 Transcription Factor (Internal Marker) (AID 2282950). To be noted: HepG2 Attagene CIS-FACTORIAL M06 internal marker reporter; actives raise or lower the signal. Put shortly: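 Fluorescence-labelled RT-PCR products from cis-promoter reporter units, cut with HpaI and resolved by capillary electrophoresis, give the signal. Cells are human HepG2, dosed for 24 h. Serves as background control, fitted relative to DMSO.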

In assay [7] the target is Hypoxia-inducible factor 1-alpha (Homo sapiens) (UniProt Q16665). The experiment in a line: ATG_HIF1a_CIS: Attagene CIS-FACTORIAL HepG2 Assay for human Hypoxia Inducible Factor 1 (HIF1A) (AID 2282951). Particulars: HepG2 Attagene cis-factorial HIF1a reporter transcription; actives raise or lower the signal. Put shortly: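 In this multiplexed cell assay, HepG2 cells bearing transfected cis reporters are dosed for 24 h and reporter mRNA is read by RT-PCR plus capillary electrophoresis; signal increases and decreases are both scored against DMSO.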
Sequence of Hypoxia-inducible factor 1-alpha (Homo sapiens) (Q16665 whole entry, looked up): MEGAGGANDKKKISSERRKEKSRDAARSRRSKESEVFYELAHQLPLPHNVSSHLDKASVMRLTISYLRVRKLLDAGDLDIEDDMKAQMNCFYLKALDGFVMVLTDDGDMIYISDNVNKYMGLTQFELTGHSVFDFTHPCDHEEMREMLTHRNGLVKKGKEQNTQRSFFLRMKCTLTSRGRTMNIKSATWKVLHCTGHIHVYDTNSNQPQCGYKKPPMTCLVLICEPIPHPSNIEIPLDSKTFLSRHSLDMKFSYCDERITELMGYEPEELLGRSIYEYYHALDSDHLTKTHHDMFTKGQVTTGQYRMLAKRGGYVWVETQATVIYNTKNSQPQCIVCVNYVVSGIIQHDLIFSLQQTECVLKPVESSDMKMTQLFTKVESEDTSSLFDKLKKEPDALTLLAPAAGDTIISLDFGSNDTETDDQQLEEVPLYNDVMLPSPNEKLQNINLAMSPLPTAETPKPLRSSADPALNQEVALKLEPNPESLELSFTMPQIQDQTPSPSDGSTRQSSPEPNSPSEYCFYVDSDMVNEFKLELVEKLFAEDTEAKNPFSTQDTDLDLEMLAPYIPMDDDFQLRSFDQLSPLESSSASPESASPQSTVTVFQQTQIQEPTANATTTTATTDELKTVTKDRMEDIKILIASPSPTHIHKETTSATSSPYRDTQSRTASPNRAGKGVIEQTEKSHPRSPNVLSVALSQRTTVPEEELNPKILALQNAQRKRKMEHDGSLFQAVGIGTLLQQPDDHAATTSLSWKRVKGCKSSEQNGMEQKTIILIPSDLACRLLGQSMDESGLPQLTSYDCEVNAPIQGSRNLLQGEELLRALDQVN

Assay [8] addresses Hepatocyte nuclear factor 6 (Homo sapiens) (UniProt Q9UBC0). The assay can be described thus: ATG_HNF6_CIS: Attagene CIS-FACTORIAL HepG2 Assay for human Hepatocyte Nuclear Factor 6 (HNF6) (AID 2282952). To be noted: HepG2 Attagene cis-factorial HNF6 reporter transcription; actives raise or lower the signal. A digest of the protocol:
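Cells are HepG2 carrying transiently transfected cis-promoter reporter units. Treatment lasts 24 h, after which reporter transcripts are reverse-transcribed, amplified, FAM-labelled and sized by capillary electrophoresis. DMSO serves as baseline.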

In assay [9] the target is Heat shock factor protein 1 (Homo sapiens) (UniProt Q00613). The experiment in a line: ATG_HSE_CIS: Attagene CIS-FACTORIAL HepG2 Assay for human Heat Shock Transcription Factor 1 (HSE) (AID 2282953). To be noted: HepG2 HSE cis-reporter, Attagene RNA transcription; actives raise or lower the signal. A digest of the protocol:
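After a 24 h incubation with test chemical, transfected HepG2 cells were harvested for RNA; reporter transcripts were measured by RT-PCR and capillary electrophoresis. Values reflect gain or loss of signal relative to DMSO.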

The nature of assay [10]: ATG_MRE_CIS: Attagene CIS-FACTORIAL HepG2 Assay for human Metal Responsive Element (MRE) (AID 2282954). Particulars: HepG2 MRE cis-reporter transcription, Attagene multiplex; actives raise or lower the signal. Put shortly: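 Transient MRTU transfection of HepG2 (FuGene 6); 24 h dosing; total RNA → oligo(dT) RT, PCR, 6-FAM primer extension, HpaI cut, CE. Bidirectional fit vs DMSO.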

A short description of assay [11]: ATG_PBREM_CIS: Attagene CIS-FACTORIAL HepG2 Assay for human Phenobarbital-responsive Enhancer Module (PBREM) (AID 2282955). Particulars: HepG2 PBREM cis-reporter, Attagene multiplexed transcription; actives raise or lower the signal. A digest of the protocol: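 After a 24 h incubation with test chemical, transfected HepG2 cells yield total RNA; reporter-specific RT-PCR products are fluorescently labelled, HpaI-digested and resolved by capillary electrophoresis against ROX size standards.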

Assay [12] is described as follows: ATG_PXRE_CIS: Attagene CIS-FACTORIAL HepG2 Assay for human Pregnane X Receptor Element (PXRE) (AID 2282957). To be noted: HepG2 Attagene CIS-FACTORIAL PXRE reporter, mRNA; actives raise or lower the signal. Put shortly:
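Multiplexed cis-reporter assay in transiently transfected human HepG2 cells; 24 h chemical exposure. Reporter transcripts quantified by RT-PCR with fluorescent labeling and capillary electrophoresis.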

Assay [13] is described as follows: ATG_PPRE_CIS: Attagene CIS-FACTORIAL HepG2 Assay for human Peroxisome Proliferator-activated Response Element (PPRE) (AID 2282958). Particulars: HepG2 PPRE cis-element reporter, Attagene transcription factor profiling; actives raise or lower the signal. A digest of the protocol: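 Multiplexed reporter transcription units under cis-regulatory promoters were transfected into HepG2 cells to capture endogenous factor activity. A 24 h incubation preceded RNA isolation and fluorescent RT-PCR fragment analysis.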

Assay [14] can be described thus: ATG_RORE_CIS: Attagene CIS-FACTORIAL HepG2 Assay for human RAR-related Orphan Receptor Element (RORE) (AID 2282959). To be noted: HepG2 Attagene cis-factorial RORE reporter, mRNA; actives raise or lower the signal. Put shortly: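 Fluorescence intensity of reporter-specific cDNA fragments, separated by capillary electrophoresis, gives the signal. Source: HepG2 liver cells transiently transfected with cis-element reporters and exposed 24 h; DMSO-normalized bidirectional fit.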

A short description of assay [15]: ATG_Sox_CIS: Attagene CIS-FACTORIAL HepG2 Assay for human SRY-box transcription factor (SOX) (AID 2282960). To be noted: HepG2 Attagene cis-factorial SOX reporter, mRNA; actives raise or lower the signal. Put shortly: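 After 24 h of chemical treatment, transfected HepG2 reporter cells are lysed for total RNA. Transcript levels come from RT-PCR with labelled primer extension and capillary electrophoresis, analysed bidirectionally versus DMSO.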

Assay [16] deals with Transcription factor Sp1 (Homo sapiens) (UniProt P08047). The assay can be described thus: ATG_Sp1_CIS: Attagene CIS-FACTORIAL HepG2 Assay for human Specificity Protein 1 (Sp1) (AID 2282961). Particulars: HepG2 Sp1 cis-reporter transcription, actives raise or lower the signal. Put shortly:
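Sp1-driven reporter mRNA, read as capillary electrophoresis fluorescence after RT-PCR, in transiently transfected HepG2 cells dosed for 24 h; signal change in either direction relative to DMSO.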

The nature of assay [17]: ATG_SREBP_CIS: Attagene CIS-FACTORIAL HepG2 Assay for human Sterol Regulatory Element Binding (SREBP) (AID 2282962). Particulars: HepG2 Attagene cis-factorial SREBP reporter, mRNA; actives raise or lower the signal. Put shortly:
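mRNA induction of transfected cis-promoter reporters in HepG2 cells, 24 h post-dose. Detection: RT-PCR with 6-FAM-labelled products, HpaI digest, capillary electrophoresis. DMSO served as negative control and baseline.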

A short description of assay [18]: ATG_TA_CIS: Attagene CIS-FACTORIAL HepG2 Assay for human TA Basal Promoter (AID 2282964). Particulars: HepG2 Attagene CIS-factorial TA basal promoter reporter; actives raise or lower the signal. A digest of the protocol:
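Multiplexed mRNA reporter assay, HepG2, 24 h. Reporter cDNA amplified, 6-FAM primer-extended, HpaI-cut, CE-sized; DMSO = negative control and baseline.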

Assay [19] has as its target Paired box protein Pax-6 (Homo sapiens) (UniProt P26367). The experiment in a line: ATG_Pax6_CIS: Attagene CIS-FACTORIAL HepG2 Assay for human Paired Box 6 (PAX6) (AID 2282956). Particulars: HepG2 CIS-FACTORIAL PAX6 reporter transcription, RNA readout; actives raise or lower the signal. A digest of the protocol:
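Multiplexed cis-reporter HepG2 system; 24 h treatment; reporter mRNA read by RT-PCR/CE fluorescence; bidirectional fit vs DMSO.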

Assay [20] has as its target Signal transducer and activator of transcription 3 (Homo sapiens) (UniProt P40763). The experiment in a line: ATG_STAT3_CIS: Attagene CIS-FACTORIAL HepG2 Assay for human Signal Transducer and Activator of Transcription 3 (STAT3) (AID 2282963). To be noted: HepG2, Attagene cis-factorial STAT3 reporter transcription; actives raise or lower the signal. Put shortly:
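Endogenous STAT3-responsive cis-element activity was read in transiently transfected HepG2 cells after 24 h treatment. Reporter transcripts were quantified via RT-PCR and capillary electrophoresis, with DMSO as negative control and bidirectional curve fitting.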

Sequence of Transcription factor Sp1 (Homo sapiens) (P08047 whole entry, looked up): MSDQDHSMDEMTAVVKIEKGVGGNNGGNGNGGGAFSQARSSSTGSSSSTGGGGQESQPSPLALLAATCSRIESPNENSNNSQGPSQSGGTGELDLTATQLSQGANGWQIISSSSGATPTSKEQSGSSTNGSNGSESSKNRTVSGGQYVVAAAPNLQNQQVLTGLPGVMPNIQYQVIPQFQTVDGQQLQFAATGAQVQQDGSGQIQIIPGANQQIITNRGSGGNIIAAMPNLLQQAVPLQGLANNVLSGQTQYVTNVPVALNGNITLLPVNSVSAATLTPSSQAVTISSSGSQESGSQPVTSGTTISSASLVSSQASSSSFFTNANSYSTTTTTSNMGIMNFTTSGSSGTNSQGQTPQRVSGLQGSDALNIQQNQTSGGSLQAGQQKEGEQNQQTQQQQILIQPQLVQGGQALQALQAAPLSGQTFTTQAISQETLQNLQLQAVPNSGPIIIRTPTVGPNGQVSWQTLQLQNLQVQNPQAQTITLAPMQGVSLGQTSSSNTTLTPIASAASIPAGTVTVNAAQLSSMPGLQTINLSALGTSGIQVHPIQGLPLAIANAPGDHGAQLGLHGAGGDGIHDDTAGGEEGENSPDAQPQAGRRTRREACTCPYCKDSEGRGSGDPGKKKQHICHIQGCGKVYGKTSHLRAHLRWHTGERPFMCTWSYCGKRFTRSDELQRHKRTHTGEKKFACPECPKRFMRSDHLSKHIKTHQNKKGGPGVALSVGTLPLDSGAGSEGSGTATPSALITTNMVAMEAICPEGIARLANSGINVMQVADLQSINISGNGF
Sequence of Signal transducer and activator of transcription 3 (Homo sapiens) (P40763 whole entry, looked up): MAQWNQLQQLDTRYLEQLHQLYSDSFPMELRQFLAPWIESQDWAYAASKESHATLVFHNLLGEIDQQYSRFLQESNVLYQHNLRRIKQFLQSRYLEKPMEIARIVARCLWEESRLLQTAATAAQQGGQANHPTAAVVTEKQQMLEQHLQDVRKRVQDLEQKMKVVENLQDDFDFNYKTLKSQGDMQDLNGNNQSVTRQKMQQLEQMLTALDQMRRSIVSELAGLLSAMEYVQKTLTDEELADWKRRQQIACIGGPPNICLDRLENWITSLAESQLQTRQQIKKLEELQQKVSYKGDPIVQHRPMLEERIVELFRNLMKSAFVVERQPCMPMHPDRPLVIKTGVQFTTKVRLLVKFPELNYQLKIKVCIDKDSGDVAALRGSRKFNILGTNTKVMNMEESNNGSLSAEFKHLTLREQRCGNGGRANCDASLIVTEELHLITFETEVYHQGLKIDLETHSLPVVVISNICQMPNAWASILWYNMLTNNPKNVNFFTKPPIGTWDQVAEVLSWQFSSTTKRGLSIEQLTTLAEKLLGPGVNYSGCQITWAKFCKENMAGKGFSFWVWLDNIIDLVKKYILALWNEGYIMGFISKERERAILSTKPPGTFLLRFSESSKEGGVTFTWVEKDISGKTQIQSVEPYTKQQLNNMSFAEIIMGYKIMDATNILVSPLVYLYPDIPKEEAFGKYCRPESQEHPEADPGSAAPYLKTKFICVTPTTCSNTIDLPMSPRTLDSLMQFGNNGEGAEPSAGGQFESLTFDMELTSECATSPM
Sequence of Paired box protein Pax-6 (Homo sapiens) (P26367 whole entry, looked up): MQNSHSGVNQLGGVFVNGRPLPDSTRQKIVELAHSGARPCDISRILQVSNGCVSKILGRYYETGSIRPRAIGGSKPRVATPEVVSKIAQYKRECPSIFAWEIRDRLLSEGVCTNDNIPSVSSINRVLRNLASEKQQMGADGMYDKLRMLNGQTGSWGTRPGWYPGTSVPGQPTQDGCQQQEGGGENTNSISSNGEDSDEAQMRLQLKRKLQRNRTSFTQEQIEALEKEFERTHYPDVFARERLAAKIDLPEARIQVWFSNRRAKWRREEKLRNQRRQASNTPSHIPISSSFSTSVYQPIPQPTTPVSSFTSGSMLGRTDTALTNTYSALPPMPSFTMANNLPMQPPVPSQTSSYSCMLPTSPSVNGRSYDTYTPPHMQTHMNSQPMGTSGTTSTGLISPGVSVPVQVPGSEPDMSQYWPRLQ
Sequence of Heat shock factor protein 1 (Homo sapiens) (Q00613 whole entry, looked up): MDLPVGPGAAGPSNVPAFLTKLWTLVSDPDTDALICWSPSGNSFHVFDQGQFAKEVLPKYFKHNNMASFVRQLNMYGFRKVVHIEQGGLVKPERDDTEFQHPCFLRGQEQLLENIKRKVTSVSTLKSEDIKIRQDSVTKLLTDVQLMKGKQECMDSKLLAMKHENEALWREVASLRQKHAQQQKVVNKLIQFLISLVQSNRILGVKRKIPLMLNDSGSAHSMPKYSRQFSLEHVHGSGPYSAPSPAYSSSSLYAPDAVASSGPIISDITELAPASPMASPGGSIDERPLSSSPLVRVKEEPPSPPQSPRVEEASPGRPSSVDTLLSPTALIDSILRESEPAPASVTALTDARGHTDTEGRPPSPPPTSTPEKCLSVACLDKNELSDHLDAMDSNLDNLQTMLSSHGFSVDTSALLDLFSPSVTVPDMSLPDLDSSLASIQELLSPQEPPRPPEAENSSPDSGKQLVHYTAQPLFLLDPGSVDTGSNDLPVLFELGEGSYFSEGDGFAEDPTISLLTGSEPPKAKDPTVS
Sequence of Hepatocyte nuclear factor 6 (Homo sapiens) (Q9UBC0 whole entry, looked up): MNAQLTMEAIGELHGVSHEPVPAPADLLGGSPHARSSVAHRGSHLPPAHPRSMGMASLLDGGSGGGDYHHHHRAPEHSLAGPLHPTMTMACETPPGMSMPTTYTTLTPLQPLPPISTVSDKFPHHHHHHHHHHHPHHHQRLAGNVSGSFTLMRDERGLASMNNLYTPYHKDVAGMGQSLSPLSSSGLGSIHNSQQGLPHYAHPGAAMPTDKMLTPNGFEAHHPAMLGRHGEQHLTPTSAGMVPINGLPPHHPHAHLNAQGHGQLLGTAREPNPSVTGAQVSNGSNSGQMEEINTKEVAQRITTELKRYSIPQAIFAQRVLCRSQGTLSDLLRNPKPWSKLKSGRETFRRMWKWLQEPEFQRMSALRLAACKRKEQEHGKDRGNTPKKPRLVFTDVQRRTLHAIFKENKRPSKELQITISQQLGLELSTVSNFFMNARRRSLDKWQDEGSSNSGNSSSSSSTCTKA

Take `O=C=Nc1cccc2c(N=C=O)cccc12`: the outcome in [1], in assay [2], in [3], in assay [4], in assay [5] and in assay [6] was inactive. In addition, the call in assay [7], in assay [8], in [9], in [10], in assay [11] and in [13] was inactive. The result in [14], in assay [15], in [16], in assay [17] and in [18] was inactive. In addition, the AC50 in [12] is 1.82 µM (active).
`CC(O)C#CC(C)O` (stereo not drawn): the AC50 is 142 µM (active) in assay [1]; 67.7 µM (active) in assay [2]; 99.5 µM (active) in [4]; 70.5 µM (active) in [8]; 78.2 µM (active) in assay [9]; 57.2 µM (active) in [10]. In addition, the AC50 in assay [19] is 81.3 µM (active); in assay [12], 148 µM (active); in assay [15] it was 77.1 µM (active); in assay [16], 73.1 µM (active). The result in [3], in assay [5], in assay [6], in assay [7], in assay [13] and in assay [14] was inactive. Besides, the compound was called inactive in [17] and in assay [20].
With `CC(C)=CCCC(C)O` (stereo not drawn), the result in assay [1], in assay [2], in assay [3], in [4], in assay [5] and in [6] was inactive. Besides, the result in assay [7], in [8], in [9], in [10], in [19] and in assay [12] was inactive. For the same compound, the outcome in assay [13], in assay [14], in assay [15], in assay [16], in assay [17] and in [20] was inactive. In addition, the compound was called inactive in assay [18].
In the case of `O=C(O)C(F)(F)C(F)(F)C(F)(F)OC(F)(C(F)(F)F)C(F)(F)F`, the outcome in assay [1], in assay [2], in assay [3], in [4], in assay [5] and in assay [6] was inactive. Moreover, the outcome in assay [7], in assay [8], in assay [9], in assay [10], in [19] and in assay [14] was inactive. The outcome in assay [15], in assay [16], in assay [17] and in [20] was inactive. Also, the AC50 is 39.8 µM (active) in assay [12] and 45.9 µM (active) in assay [13].
